About 83,000 compounds went through this panel and 20% of them were active in at least one assay; those are over-represented in the sample as a whole.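 The test compound was applied at a single concentration to cells in 96-well plates for 48 hours, and percent growth was recorded.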 A number with no mark means an inactive call. The source made the active and inactive calls. The calls were made as follows: active = growth percent below 10; inactive = the rest.
How the values were obtained:
Assay in all cases: NCI-60 one-dose screen, 48 h (100 = growth as untreated, 0 = no growth, -100 = all killed)
Conditions in all cases: 10 µM unless noted
SR leukemia = test system: SR leukemia
RPMI-8226 leukemia = test system: RPMI-8226 leukemia
OVCAR-8 ovarian = test system: OVCAR-8 ovarian
OVCAR-5 ovarian = test system: OVCAR-5 ovarian
OVCAR-4 ovarian = test system: OVCAR-4 ovarian
IGROV1 ovarian = test system: IGROV1 ovarian
OVCAR-3 ovarian = test system: OVCAR-3 ovarian
HS 578T breast = test system: HS 578T breast
NCI/ADR-RES ovarian = test system: NCI/ADR-RES ovarian
SK-OV-3 ovarian = test system: SK-OV-3 ovarian

| Compound | growth (SR leukemia) | growth (RPMI-8226 leukemia) | growth (OVCAR-8 ovarian) | growth (OVCAR-5 ovarian) | growth (OVCAR-4 ovarian) | growth (IGROV1 ovarian) | growth (OVCAR-3 ovarian) | growth (HS 578T breast) | growth (NCI/ADR-RES ovarian) | growth (SK-OV-3 ovarian) |
| --- | --- | --- | --- | --- | --- | --- | --- | --- | --- | --- |
| CCN1C(=O)N(CC)C2Nn3c(s/c(=C4\C(=O)N(C5CCCC5)c5ccccc54)c3=O)=NC21 (stereo not drawn) | 34.8% | 54.1% | 60.2% | 77.5% | 55.7% | 67.3% | 40.8% | 62% | 10.9% |  |
| COc1cccc2cc(-c3cc4ccccc4[nH]3)/c(=N/C(=S)Nc3ccccc3)oc12 | 104% | 131% | 66.2% | 89.6% | 40.7% | 58.1% | 80.5% | 25.1% | 51.4% |  |
| CCN1C(=O)/C(=c2\sc3n(c2=O)C2C(NN=3)N(CC)C(=S)N2CC)c2ccccc21 (stereo not drawn) | 91.8% | 105% | 100% | 107% | 88.7% | 100% | 103% | 99.8% | 103% |  |
| COc1cccc2cc(-c3cc4ccccc4[nH]3)c(=NC(=O)c3ccc(Cl)cc3)oc12 | 62.7% | 76.1% | 53.8% | 85.9% | 66.8% | 53.7% | 67% | 70.8% | 53% |  |
| O=C(CCCn1c2c(sc3ccccc32)c(=O)n2nnc(-c3ccccc3)c12)NCCc1cnc[nH]1 | 55.2% | -4.25% (active) | -50.6% (active) | -82.1% (active) | -92.5% (active) |  | -49.7% (active) | 23.4% | 21.2% | 5.51% (active) |
| CCN1C(=O)N(CC)C2C1NN=c1s/c(=C3\C(=O)N(C4CCCC4)c4ccccc43)c(=O)n12 (stereo not drawn) | 0.0502% (active) | -0.279% (active) | 23% | 49.7% | 46.1% | 31.9% | -35.3% (active) | -7.85% (active) | -22.8% (active) |  |
| C=C1C(=O)O[C@H]2[C@H]1CC/C(COC(=O)NCCc1ccc(Br)cc1)=C\CC[C@@]1(C)O[C@@H]21 | -4.11% (active) | 2.82% (active) | 7.1% (active) | 39.6% | 30% |  | -71.8% (active) | 22.9% | 58.4% | 97.2% |
| O=C(Nc1cccc(C(F)(F)F)c1)Nc1ccc(OCc2nnc(-c3ccccc3)o2)c(F)c1 | 5.85% (active) | 2.02% (active) |  | 50.9% | 34.5% | 45.9% | 15.6% | 39.2% | 37% | 69.1% |
| COc1cccc(/C=C/C(=O)c2sc(Nc3ccc(O)cc3)nc2C)c1 | 35.8% | 4.79% (active) |  | 111% | 96.9% | 88.1% | 75.7% |  | 99% | 103% |
| COC(=O)[C@H]1[C@H](OC)[C@@H](OC(=O)/C=C/c2ccncc2)CC2CN3CCc4c([nH]c5cc(OC)ccc45)[C@@H]3C[C@@H]21 (stereo partly drawn) | 78.3% | 57.4% |  | 106% | 60.8% | 85.2% | 89.8% | 77.5% | 81.8% | 89.1% |
| COC(=O)c1cc(-c2cccs2)c(C#N)c(N)c1C#N | 94.5% | 99.7% | 98.9% | 105% |  | 94.2% | 108% | 102% | 106% | 101% |
| COc1ccc(N=C2NN=C(c3ccc(F)cc3)CS2)cc1OC | 53% | 74.4% |  | 85.7% | 103% | -11.7% (active) | 96.6% | 110% | 97.6% | 104% |
| O=C(CSc1nc(-c2ccc(Cl)cc2)cn1-c1ccc(Cl)cc1)c1ccc(Br)cc1 | 92.7% | 86.1% |  | 84.1% | 9.78% (active) | 59.9% | 84.9% | 63.2% | 70.6% | 79% |
| CCOC(=O)C(Cc1ccccc1)n1c(O)c(C=Nc2ccc(C(=O)OCCN(CC)CC)cc2)sc1=O (stereo not drawn) | 23.7% | 68% |  | 100% | 89.4% | 97.5% | 93% | 88.1% | 107% | 106% |
| COc1ccc(/C=C\c2cc(OC)c(OC)c(OC)c2)c(NS(=O)(=O)c2ccc(C(C)(C)C)cc2)c1O | 16.4% | 27.9% |  | 32.4% | 28.2% | 38.5% | 0.435% (active) | 35.4% | 9.51% (active) | 31% |
| O=c1oc2cc(OS(=O)(=O)c3ccccc3)c(Cl)cc2c2c1CCCCCC2 | 63.4% | 75.2% | 89.2% | 90.1% |  | 84.3% | 91.3% | 88.6% | 67.4% | 106% |
| O=C(NCCc1c[nH]c2ccccc12)C1Cc2ccccc2CN1C(=O)c1ccco1 (stereo not drawn) | 65.5% | 87.3% |  | 125% | 96.9% | 3.58% (active) | 104% | 118% | 128% | 125% |
| COc1ccc(C2=CC(c3ccc(Oc4ccnc5cc(Cl)ccc45)c(OC)c3)c3c(nc(OC)[nH]c3=O)N2)cc1 (stereo not drawn) | 13.4% | 28.8% |  | 115% | 63.9% | 86.6% | 58% | 97.1% | 71.1% | 102% |
| CCSc1nnc(NC(=O)COc2ccc(Cl)cc2C)s1 | 43.4% | 94.6% |  | 96.2% | 107% | -17.9% (active) | 94.8% | 101% | 106% | 93.5% |
| O=C(Nc1ccc(OCc2nnc(-c3ccc(Cl)cc3)o2)c(F)c1)Nc1ccc(Cl)c(Cl)c1 | 21.4% | 57% | 60.2% | 66.6% |  | 66.5% | 25.9% | 32% | 65.2% | 60.6% |
| CCCCCCCCCCCCNC(=S)N/N=C/c1ccc(Cl)c(Cl)c1 | 93.8% | 102% |  | 93.9% | 99.3% | 119% | 111% |  | 113% | 114% |
| O=C(CNc1ccc(Cl)cc1)Nc1ccc(-c2nc3ccccc3s2)cc1 | 11.5% | 46% |  | 121% | 23.1% | 34.3% | 28.9% | 84.1% | 64.5% | 89.7% |
| O=c1[nH]c2ccccc2cc1-c1nnc(Cc2ccccc2)o1 | 31.6% | 15.3% |  | 120% | 61.3% | 66% | 69.6% | 90.1% | 89.8% | 92.8% |
| CC1=NN2C(=NC3=C(CCC/C3=C\c3ccc(Cl)cc3)C2c2ccc(Cl)cc2)S1 (stereo not drawn) | 64.5% | -18.4% (active) |  | 103% | 86.8% | 103% |  | 101% | 106% | 115% |
| Cc1cccc(NC(=O)c2sc3nc4c(cc3c2N)CCC4)c1C | 25% | -5.02% (active) | 14.1% | 44% |  | 44.6% |  | 28.6% | -16.2% (active) | 37.9% |
| CCN(CC)P(=O)(N(CC)CC)N(CCCSC/C=C(\C)CC/C=C(\C)CCC=C(C)C)CCCN1CCN(C)CC1 | 22.9% | 94.6% |  | 103% | 92.5% | 110% | 104% |  | 106% | 103% |
| COc1cc2c3c(c(=O)oc2cc1OS(=O)(=O)c1ccc(C(F)(F)F)cc1)CCCCC3 | 58.6% | 84.8% | 93.8% | 79.6% |  | 86.7% |  | 56.4% | 76.3% | 83% |
| COc1cc2nc(SCc3cc(OC)c(OC)c(OC)c3)n(Cc3ccccc3)c(=O)c2cc1OC | 6.25% (active) | 54.8% |  | 53.7% | 44.2% | 39.2% | 6.2% (active) | 26.7% | -15.8% (active) | 29.8% |
| O=S(=O)(NCCNc1cc(-c2cn(-c3ccccc3)nc2-c2ccccc2)ccn1)c1cccc2ccccc12 | 56% | 38.7% |  | 74.4% | 49.1% | 63.1% | 59.5% | 56.3% | 43.8% | 66.3% |
| CCCCCCCCCCCCCCCCCCOc1cccc(CCOP(=O)(O)OCC[N+](C)(C)C)c1 | 58.6% | 86.9% |  | 101% | 91.4% | 39% | 86.9% | 93.1% | 94.1% |  |
